Laboratory results reported in PubChem BioAssay (NCI).
This is part of a sample that, as a whole, favours compounds with a hit. Of some 79,000 tested, about 15% had one in any assay. Activity calls are given as the source filed them. Cut-off read from the data, not from the text of the source: active = growth inhibition above about 70%; inactive = the rest.

Key:
[1] = NCI Yeast Anticancer Drug Screen. Data for the rad52 strain (AID 147);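 note: 0% = growth of vehicle-treated control cultures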; settings: S. cerevisiae rad52 mutant growth inhibition, hits give high values
Method in brief: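 Here a repair-compromised yeast strain receives each compound; its growth is then quantified and normalised to vehicle-only controls.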

[2] = NCI Yeast Anticancer Drug Screen. Data for the wt1 strain (AID 149);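 note: 0% = growth of vehicle-treated wt1 cultures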; settings: S. cerevisiae wt1 strain (SPY 50644) growth inhibition, hits give high values
Method in brief: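 The wt1 strain was treated with compounds, and growth was compared with vehicle-treated cultures to give inhibition.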

[3] = NCI Yeast Anticancer Drug Screen. Data for the rad50EPP+ strain (AID 151);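 note: 0% = growth of vehicle-treated control cultures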; settings: S. cerevisiae rad50 mutant strain, hits give high values
Method in brief: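 Read-out is yeast growth inhibition relative to vehicle; cells used were the rad50EPP+ strain.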

[4] = NCI Yeast Anticancer Drug Screen. Data for the mgt1 strain (AID 153); settings: S. cerevisiae mgt1 mutant growth inhibition, hits give high values
Method in brief: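 Measured: inhibition of mgt1 yeast growth by compound, normalized to vehicle-treated cultures.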

[5] = NCI Yeast Anticancer Drug Screen. Data for the rad50 strain (AID 155);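 note: 0% = growth of vehicle-only cultures of the same strain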; settings: S. cerevisiae rad50 strain growth inhibition, hits give high values
Method in brief: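 Cells are treated with compound, grown, and their growth is then scored against vehicle-only cultures of the same repair-deficient yeast strain.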

[6] = NCI Yeast Anticancer Drug Screen. Data for the mec2-1 strain (AID 157); settings: S. cerevisiae mec2-1 strain, hits give high values
Method in brief: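 Using mec2-1 yeast: add compound, measure growth, express inhibition versus vehicle-treated cultures.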

[7] = NCI Yeast Anticancer Drug Screen. Data for the rad14 strain (AID 159);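 note: 0% = growth of vehicle-treated control cultures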; settings: S. cerevisiae rad14 strain growth inhibition, hits give high values
Method in brief: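 Readout: yeast growth inhibition, referenced to vehicle-only cultures. Strain bears a defined alteration in DNA damage repair.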

[8] = NCI Yeast Anticancer Drug Screen. Data for the sgs1 mgt1 strain (AID 161);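 note: 0% = growth of cultures given vehicle only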; settings: S. cerevisiae sgs1 mgt1 strain, hits give high values
Method in brief: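 Percent growth inhibition was derived by comparing compound-exposed mutant yeast with vehicle-exposed cultures. The strain carries alterations in DNA damage repair.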

[9] = NCI Yeast Anticancer Drug Screen. Data for the CLN2oe strain (AID 163);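 note: 0% = growth of vehicle-only control cultures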; settings: S. cerevisiae CLN2oe strain, hits give high values
Method in brief: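 Whole-cell yeast growth assay. A strain engineered for altered cell-cycle control received compound, and inhibition relative to vehicle-treated cultures was recorded.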

[10] = NCI Yeast Anticancer Drug Screen. Data for the cln2 rad14 strain (AID 165);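 note: 0% = growth equal to vehicle treated cultures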; settings: S. cerevisiae cln2 rad14 strain, hits give high values
Method in brief: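 Yeast strain cln2 rad14, bearing defects in cell cycle control and DNA repair, serves as the test system; values reflect growth inhibition compared with vehicle.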

[11] = NCI Yeast Anticancer Drug Screen. Data for the bub3 strain (AID 167); settings: S. cerevisiae bub3 mutant strain, hits give high values
Method in brief: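 Part of a panel of yeast mutants defective in DNA damage repair or cell cycle regulation. Each strain is grown with compound, and inhibition is calculated relative to solvent-treated cultures.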

[12] = NCI Yeast Anticancer Drug Screen. Data for the wt2 strain (AID 169);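 note: 0% = growth of vehicle-treated yeast cultures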; settings: S. cerevisiae wt2 strain growth inhibition, hits give high values
Method in brief: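 Treated yeast vs. vehicle-treated yeast: growth inhibition determined.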

[13] = NCI Yeast Anticancer Drug Screen. Data for the mlh1 strain (AID 171);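 note: 0% = growth of vehicle-treated control cultures of the same strain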; settings: S. cerevisiae mlh1 strain growth inhibition, hits give high values
Method in brief: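 A yeast strain with a defined genetic lesion serves as the test organism. Cultures receive compound or vehicle, and growth is measured.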

[14] = NCI Yeast Anticancer Drug Screen. Data for the sgs1 strain (AID 173);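 note: 0% = growth of vehicle-only control cultures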; settings: S. cerevisiae sgs1 mutant, hits give high values
Method in brief: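 A genetically defined yeast mutant is incubated with the test compound, and its growth is compared to that of the same strain given vehicle.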

[15] = NCI Yeast Anticancer Drug Screen. Data for the mlh1 rad18 strain (AID 175); settings: S. cerevisiae mlh1 rad18 strain growth inhibition, hits give high values
Method in brief: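 Steps: expose repair-defective yeast to compound; measure growth; express inhibition against vehicle-treated controls.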

[16] = NCI Yeast Anticancer Drug Screen. Data for the rad18 strain (AID 177); settings: S. cerevisiae rad18 mutant growth inhibition, hits give high values
Method in brief: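 Measured value is growth inhibition of a yeast strain bearing a DNA repair alteration, referenced to vehicle-treated cells.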

[17] = at 5.0 µM (retest, dose inferred, filed as 0.5)
[18] = at 50.0 µM (retest, dose inferred, filed as 5.0)

Measured: growth inhibition

Cc1cccc(C)c1NC(=O)CCC(=O)C(C)C(=O)c1ccc(O)cc1 (stereo unspecified)
inactive: [1]; at 1.2 µM 2% | [1]; at 3.7 µM 1% | [1]; at 11.0 µM 2% | [1]; at 33.0 µM 1% | [1]; at 100.0 µM 0% | [2]; at 1.2 µM -1% | [2]; at 3.7 µM -2% | [2]; at 11.0 µM -1% | [2]; at 33.0 µM -1% | [2]; at 100.0 µM -2% | [3]; at 1.2 µM 0% | [3]; at 3.7 µM -1% | [3]; at 11.0 µM 1% | [3]; at 33.0 µM 1% | [3]; at 100.0 µM 8% | [4]; at 1.2 µM -1% | [4]; at 3.7 µM 4% | [4]; at 11.0 µM -3% | [4]; at 33.0 µM -2% | [4]; at 100.0 µM -5% | [5]; at 1.2 µM -1% | [5]; at 3.7 µM 0% | [5]; [17] 1% | [5]; at 11.0 µM 1% | [5]; at 33.0 µM 1% | [5]; [18] 2% | [5]; at 50.0 µM 57.6% | [5]; at 100.0 µM 0% | [6]; at 1.2 µM -6% | [6]; at 3.7 µM -5% | [6]; [17] -2% | [6]; at 11.0 µM -6% | [6]; at 33.0 µM -3% | [6]; [18] 8% | [6]; at 50.0 µM 15.1% | [6]; at 100.0 µM -5% | [7]; at 1.2 µM -1% | [7]; at 3.7 µM 2% | [7]; at 11.0 µM 2% | [7]; at 33.0 µM 0% | [7]; at 100.0 µM -1% | [8]; [17] 0% | [8]; [18] 5% | [8]; at 50.0 µM 23.2% | [9]; at 1.2 µM -5% | [9]; at 3.7 µM -4% | [9]; at 11.0 µM -3% | [9]; at 33.0 µM 1% | [9]; at 100.0 µM -3% | [10]; [17] -2% | [10]; [18] 2% | [10]; at 50.0 µM 50% | [11]; at 1.2 µM -2% | [11]; at 3.7 µM -2% | [11]; [17] 0% | [11]; at 11.0 µM -2% | [11]; at 33.0 µM -2% | [11]; [18] 7% | [11]; at 50.0 µM 11.8% | [11]; at 100.0 µM 5% | [12]; at 1.2 µM -1% | [12]; at 3.7 µM -1% | [12]; at 11.0 µM 0% | [12]; at 33.0 µM 0% | [12]; at 100.0 µM -1% | [13]; at 1.2 µM -2% | [13]; at 3.7 µM -3% | [13]; at 11.0 µM -1% | [13]; at 33.0 µM -2% | [13]; at 100.0 µM -1% | [14]; at 1.2 µM -2% | [14]; at 3.7 µM -2% | [14]; at 11.0 µM -2% | [14]; at 33.0 µM -2% | [14]; at 100.0 µM 0% | [15]; [17] -1% | [15]; [18] 6% | [15]; at 50.0 µM 6.95% | [16]; at 1.2 µM -2% | [16]; at 3.7 µM -1% | [16]; at 11.0 µM 0% | [16]; at 33.0 µM -2% | [16]; at 100.0 µM 0%

CC(C)[Si]1(C(C)C)OCC2OC(n3cnc4c(N)ncnc43)C(N)C2O[Si](C(C)C)(C(C)C)O1 (stereo unspecified)
active: [1]; at 33.0 µM 98% | [1]; at 100.0 µM 98% | [2]; at 33.0 µM 98% | [2]; at 100.0 µM 98% | [3]; at 100.0 µM 89% | [4]; at 33.0 µM 98% | [4]; at 100.0 µM 98% | [5]; at 33.0 µM 98% | [5]; [18] 98% | [5]; at 50.0 µM 89.8% | [5]; at 100.0 µM 98% | [6]; at 33.0 µM 98% | [6]; [18] 99% | [6]; at 50.0 µM 90.4% | [6]; at 100.0 µM 98% | [7]; at 33.0 µM 98% | [7]; at 100.0 µM 98% | [8]; [18] 99% | [8]; at 50.0 µM 88.8% | [9]; at 33.0 µM 97% | [9]; at 100.0 µM 98% | [10]; [18] 99% | [10]; at 50.0 µM 89.3% | [11]; at 33.0 µM 97% | [11]; [18] 99% | [11]; at 50.0 µM 86.5% | [11]; at 100.0 µM 98% | [12]; at 11.0 µM 93% | [12]; at 33.0 µM 98% | [12]; at 100.0 µM 97% | [13]; at 33.0 µM 97% | [13]; at 100.0 µM 98% | [14]; at 33.0 µM 97% | [14]; at 100.0 µM 98% | [15]; [18] 99% | [15]; at 50.0 µM 87.4% | [16]; at 33.0 µM 97% | [16]; at 100.0 µM 97%
inactive: [1]; at 1.2 µM 3% | [1]; at 3.7 µM 9% | [1]; at 11.0 µM 32% | [2]; at 1.2 µM 5% | [2]; at 3.7 µM 11% | [2]; at 11.0 µM 34% | [3]; at 1.2 µM 10% | [3]; at 3.7 µM 20% | [3]; at 11.0 µM 15% | [3]; at 33.0 µM 24% | [4]; at 1.2 µM 19% | [4]; at 3.7 µM 16% | [4]; at 11.0 µM 20% | [5]; at 1.2 µM 7% | [5]; at 3.7 µM 10% | [5]; [17] 38% | [5]; at 11.0 µM 41% | [6]; at 1.2 µM 19% | [6]; at 3.7 µM -5% | [6]; [17] 14% | [6]; at 11.0 µM 14% | [7]; at 1.2 µM -1% | [7]; at 3.7 µM 1% | [7]; at 11.0 µM 13% | [8]; [17] 7% | [9]; at 1.2 µM 14% | [9]; at 3.7 µM 2% | [9]; at 11.0 µM 5% | [10]; [17] 18% | [11]; at 1.2 µM -3% | [11]; at 3.7 µM -10% | [11]; [17] -26% | [11]; at 11.0 µM 9% | [12]; at 1.2 µM -50% | [12]; at 3.7 µM -34% | [13]; at 1.2 µM 3% | [13]; at 3.7 µM 14% | [13]; at 11.0 µM 32% | [14]; at 1.2 µM 6% | [14]; at 3.7 µM 5% | [14]; at 11.0 µM 19% | [15]; [17] 47% | [16]; at 1.2 µM -8% | [16]; at 3.7 µM 2% | [16]; at 11.0 µM 22%
